From PubChem BioAssay AID1159580 (chemical genetic matrix, 2015)
Values joined by “and” are separate entries in the source; they are usually repeats but may differ in a detail not shown here. Equal values may be shown once. Screen size: about 5,500 compounds; about 2,000 (36%) were called active. Not shown: some 18% with an inconclusive outcome. Rule as the data show it: active = normalized growth mostly below about 0.91 (no sharp cut-off); inconclusive = no clear call, values can overlap the other calls; inactive = mostly above about 0.92. Some of the results follow.

Test: chemical genetic growth profiling, strain panel (AID 1159580);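 also: tested at 20 µM; growth read once vehicle control cultures reached saturation at 30 °C; 1 = growth at the plate median or of vehicle wells; lower values mean less growth of the strain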
Conditions: S. cerevisiae deletion strains, growth OD

Measured: normalized growth

CCC(C)[C@H]1O[C@]2(C=C[C@@H]1C)C[C@@H]1C[C@@H](C/C=C(\C)[C@@H](OC3C[C@H](OC)C(O[C@H]4C[C@H](OC)[C@@H](O)[C@H](C)O4)[C@H](C)O3)[C@@H](C)/C=C/C=C3\CO[C@@H]4[C@H](O)C(C)=C[C@@H](C(=O)O1)[C@]34O)O2 (some centres not stated)
active: locus YAL013W, strain DEP1, stronger effect = lower value 0.804 | locus YBR009C, strain hhf1, stronger effect = lower value 0.809 | locus YBR021W, strain FUR4, stronger effect = lower value 0.838 | locus YBR023C, strain chs3, stronger effect = lower value 0.889 | locus YBR279W, strain paf1, stronger effect = lower value 0.882 | locus YCL011C, strain gbp2, stronger effect = lower value 0.817 | locus YCL016C, strain dcc1, stronger effect = lower value 0.86 | locus YCL029C, strain bik1, stronger effect = lower value 0.889 | locus YCL069W, strain vba3, stronger effect = lower value 0.898 | locus YDL035C, strain GPR1, stronger effect = lower value 0.847 | locus YDL074C, strain BRE1, stronger effect = lower value 0.669 | locus YDL134C, strain PPH21, stronger effect = lower value 0.853 | locus YDL192W, strain arf1, stronger effect = lower value 0.847 | locus YDR137W, strain rgp1, stronger effect = lower value 0.499 | locus YDR162C, strain NBP2, stronger effect = lower value 0.769 | locus YDR195W, strain ref2 1.32 [resistant] | locus YDR318W, strain mcm21, stronger effect = lower value 0.853 | locus YDR388W, stronger effect = lower value 0.857 | locus YDR502C, strain sam2, stronger effect = lower value 0.841 | locus YER016W, strain bim1, stronger effect = lower value 0.911 | locus YGL086W, strain mad1, stronger effect = lower value 0.8 | locus YGL248W, strain PDE1, stronger effect = lower value 0.797 | locus YGL253W, strain hxk2, stronger effect = lower value 0.743 | locus YHR079C, strain IRE1 (second series), stronger effect = lower value 0.87 | locus YHR129C, strain ARP1, stronger effect = lower value 0.814 | locus YHR142W, strain chs7, stronger effect = lower value 0.864 | locus YIL066C, strain RNR3, stronger effect = lower value 0.742 | locus YIR030C, strain dcg1, stronger effect = lower value 0.904 | locus YJL095W, strain BCK1 (second series), stronger effect = lower value 0.891 | locus YJL164C, strain tpk1, stronger effect = lower value 0.795 | locus YJL187C, strain SWE1 (second series), stronger effect = lower value 0.791
inactive: locus YAL021C, strain ccr4, stronger effect = lower value 0.919 | locus YAL026C, strain drs2, stronger effect = lower value 0.954 | locus YAL030W, strain snc1, stronger effect = lower value 0.984 | locus YBL061C, strain skt5, stronger effect = lower value 0.964 | locus YBR171W, strain sec66, stronger effect = lower value 1 | locus YBR229C, strain ROT2, stronger effect = lower value 0.997 | locus YBR231C, strain swc5, stronger effect = lower value 0.947 | locus YCL061C, strain MRC1, stronger effect = lower value 0.976 | locus YCR088W, strain abp1, stronger effect = lower value 0.981 | locus YDL005C, strain med2, stronger effect = lower value 0.971 | locus YDL040C, strain nat1, stronger effect = lower value 0.983 | locus YDL101C, strain DUN1, stronger effect = lower value 0.933 | locus YDL185W, strain tfp1, stronger effect = lower value 1.02 | locus YDR001C, strain nth1, stronger effect = lower value 0.996 | locus YDR069C, strain doa4, stronger effect = lower value 1.02 | locus YDR101C, strain arx1, stronger effect = lower value 0.959 | locus YDR159W, strain sac3, stronger effect = lower value 0.915 | locus YDR297W, strain sur2, stronger effect = lower value 0.989 | locus YDR334W, strain swr1, stronger effect = lower value 0.982 | locus YDR335W, strain msn5, stronger effect = lower value 0.996 | locus YDR392W, strain spt3, stronger effect = lower value 0.855 | locus YEL003W, strain gim4, stronger effect = lower value 0.928 | locus YEL037C, strain rad23, stronger effect = lower value 0.973 | locus YEL061C, strain CIN8 (second series), stronger effect = lower value 0.973 | locus YEL061C, strain CIN8, stronger effect = lower value 0.933 | locus YER015W, strain faa2, stronger effect = lower value 0.957 | locus YER110C, stronger effect = lower value 1.03 | locus YER111C, strain swi4, stronger effect = lower value 0.997 | locus YER155C, strain BEM2 (second series), stronger effect = lower value 1.07 | locus YER155C, strain BEM2, stronger effect = lower value 0.966 | locus YER167W, strain BCK2, stronger effect = lower value 0.913 | locus YFR010W, strain ubp6, stronger effect = lower value 1 | locus YGL078C, strain dbp3, stronger effect = lower value 1.01 | locus YGL167C, strain pmr1, stronger effect = lower value 1.01 | locus YGL173C, strain kem1, stronger effect = lower value 0.967 | locus YGL227W, strain vid30, stronger effect = lower value 1 | locus YGL240W, strain doc1, stronger effect = lower value 1.06 | locus YGR135W, strain pre9, stronger effect = lower value 1.03 | locus YGR252W, strain gcn5, stronger effect = lower value 0.939 | locus YHR013C, strain ard1, stronger effect = lower value 0.847 | locus YHR027C, strain rpn1, stronger effect = lower value 0.977 | locus YHR079C, strain IRE1, stronger effect = lower value 0.966 | locus YHR094C, strain hxt1, stronger effect = lower value 1.01 | locus YHR200W, strain rpn10, stronger effect = lower value 1.01 | locus YIL073C, strain SPO22, stronger effect = lower value 0.817 | locus YIL125W, strain kgd1, stronger effect = lower value 0.994 | locus YJL092W, strain hpr5, stronger effect = lower value 0.967 | locus YJL115W, strain asf1, stronger effect = lower value 1 | locus YJL129C, strain trk1, stronger effect = lower value 0.955 | locus YJL134W, strain LCB3, stronger effect = lower value 1.01 | locus YJL154C, strain vps35, stronger effect = lower value 1 | locus YJL166W, strain qcr8, stronger effect = lower value 0.916 | locus YJL168C, strain set2, stronger effect = lower value 1.02 | locus YJL187C, strain SWE1, stronger effect = lower value 0.951
0.865 (active) and 0.98 (inactive): locus YHR030C, strain SLT2, stronger effect = lower value
0.722 (active) and 0.976 (inactive): locus YJL095W, strain BCK1, stronger effect = lower value
